From PubChem BioAssay
This excerpt belongs to a sample that is enriched for hits.
Shiga toxin inh = blocks Shiga toxin action in Vero cells | AID 2315 | inhibition, % at 38.7 µM | Vero cells, Shiga toxin protein synthesis inhibition reporter | 290,000 tested, 9.2% active; in the data active = inhibition mostly above about 28%, no sharp cut-off; inactive = mostly below about 43%
AmpC detergent = AmpC beta-lactamase inhibition with detergent present | Potency, µM (top dose mostly 114 µM), actives largely listed as inhibitors | 370,000 tested, 0.041% active | AmpC hydrolysis of nitrocefin, absorbance 480 nm, 0.01% Triton | P00811; note: nearly all actives have a fitted effect of over 25% in size
Target sequence (P00811 whole entry, looked up): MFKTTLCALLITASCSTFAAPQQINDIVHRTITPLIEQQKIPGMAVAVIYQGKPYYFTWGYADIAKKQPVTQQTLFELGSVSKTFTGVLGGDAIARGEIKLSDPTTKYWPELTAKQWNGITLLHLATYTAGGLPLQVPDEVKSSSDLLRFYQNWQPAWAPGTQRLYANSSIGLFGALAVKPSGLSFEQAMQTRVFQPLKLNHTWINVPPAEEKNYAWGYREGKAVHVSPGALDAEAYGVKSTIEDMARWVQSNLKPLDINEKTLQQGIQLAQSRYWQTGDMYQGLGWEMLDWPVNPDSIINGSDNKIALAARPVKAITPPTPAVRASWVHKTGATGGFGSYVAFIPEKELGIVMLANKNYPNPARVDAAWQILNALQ
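AmpC (5.3 nM in the dispensed reagent) in 20 mM phosphate pH 7.0 with 0.01% (detergent screen) or 0.0001% Triton X-100 was preincubated with compounds for 15 min at room temperature. Nitrocefin was then added from an 800 uM solution, and hydrolysis was followed at 480 nm.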
AmpC inh no detg = AmpC beta-lactamase inhibition without detergent; Potency, µM (highest dose often 57.1 µM), hits mostly inhibitors; 330,000 tested, 0.52% active; P00811; AmpC nitrocefin hydrolysis, absorbance 480 nm, 0.0001% Triton; AID 485341; note: nearly all actives have a fitted effect of over 20% in size
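20 mM phosphate pH 7.0 + 0.01% (detergent screen) or 0.0001% Triton X-100; 5.3 nM AmpC reagent; cpd preinc 15 min RT; nitrocefin (800 uM stock) to start; A480 q20 s × 4 min; Activity was normalised to no-enzyme and no-compound control wells.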
NS1 function inh = influenza NS1 inhibition; Potency, µM (top dose mostly 46.1 µM); 270,000 tested, 0.4% active; AID 2326; calls by dose curve; note: actives are rising curves; nearly all actives have a fitted effect of over 50% in size
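A cell-based growth assay was used: compounds that relieve NS1-induced slow growth of budding yeast raise OD600. Assay medium was yeast nitrogen base with ammonium sulphate and -URA supplement, pH 6.0, with 2% galactose.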
CHX counter = affects cycloheximide protein synthesis inhibition readout, counter-screen; cell reporter, cycloheximide protein synthesis inhibition counterscreen; 300,000 tested, 12% active; max response, %; in the data active = max response mostly above about 13%, no sharp cut-off; inactive = mostly below about 14%; note: read at 38.3 µM for the half of the compounds with a filed dose
A number is an active result; i = inactive; ? = inconclusive; nt = no result given; + = active, no number. Unless noted, calls come from the whole dose curve; as a rule, active = well fitted curve in the direction sought with a large enough effect; inconclusive = small, poorly fitted or top-dose-only effect, or another doubt; inactive = no such curve, though single readings can be large; an effect the other way counts as inactive or inconclusive.

SMILES | Shiga toxin inh | AmpC detergent | AmpC inh no detg | NS1 function inh | CHX counter
Cc1ccc(-c2nnc(Nc3cccc(Cl)c3)c3ccccc23)cc1S(=O)(=O)NCC1CCCO1 (stereo not given) | nt | i | nt | nt | nt
CCCCCCCCCCC[C@@H](C[C@@H]1OC(=O)[C@H]1CCCCCC)OC(=O)[C@H](CC(C)C)NC=O | i | i | i | nt | i
COC(=O)CSc1nc(C)cc(N2CCOCC2)n1 | 52.6 | i | i | nt | i
c1ccc(NC2=Nc3ccccc3CS2)cc1 | 99 | i | i | i | 31
CC(C)=Cc1oc2ccc([N+](=O)[O-])cc2c1N1CCOCC1 | 64.9 | i | i | i | 20.8
O=c1c2ccccc2ncn1CCCSc1ccc(Cl)cc1 | i | i | i | i | i
CCCN(CCC)C(=O)Nc1ccc(F)cc1F | i | i | i | i | i
CC(C)c1ccc(/C=N/N2CCN(c3ccccn3)CC2)cc1 | 43 | i | i | i | 21
Cc1csc(NC(=O)Cc2ccc(F)cc2)n1 | 76.6 | ? | i | i | 34.0
CCN(CC)S(=O)(=O)c1cccc(C(=O)N/N=C/c2ccccn2)c1 | i | i | i | nt | 33
Cc1ccc2oc(/N=C(\N)NC(=O)C(C)(C)C)nc2c1 | i | i | i | i | 27
O=C(NC12CC3CC(CC(C3)C1)C2)C1CCCN1C(=O)Nc1ccccc1 (stereo not given) | i | i | i | i | i
Cc1cccc(-n2ncc3c(NCCN4CCOCC4)ncnc32)c1 | i | i | i | i | i
O=C(Oc1ccc(Cl)c2cccnc12)N1CCCCC1 | i | i | i | i | i
C/C(=N\NC(=O)COc1ccccc1[N+](=O)[O-])c1cccc(NC(=O)c2ccncc2)c1 | i | i | i | i | i
CCCCC(=O)Nc1cccc(-c2cn3ccsc3n2)c1 | 47 | i | i | i | 34
O=C(CN1CCCc2ccccc21)N/N=C/c1ccc(O)cc1O | 71.0 | ? | i | i | 25.5
O=c1oc2ccc3ccccc3c2cc1-c1nnc(Nc2ccccc2)s1 | nt | i | nt | nt | nt
Cc1ccccc1N=C1NN=C(c2ccccc2F)CS1 | 37 | i | i | i | 49
O=C(O)c1cc2c(s1)-c1ccccc1OC2 | i | i | i | i | i
CCC(C(=O)Nc1cc(C(=O)Nc2cc(C)ccn2)ccc1Cl)c1ccccc1 (stereo not given) | i | i | i | i | 18.9
O=C(COc1ccc(Cl)cc1)N/N=C/CCc1ccccc1 | i | i | i | i | i
CC(O)c1cccc(NC(=O)CCC(=O)O)c1 (stereo not given) | i | i | i | i | i
CN1CCc2c(sc(NC(=O)c3cc(Cl)sc3Cl)c2C(N)=O)C1 | 30 | i | i | i | 25
COCCNC(=O)C(c1cccnc1)N(Cc1ccccc1)C(=O)Cn1nnc2ccccc21 (stereo not given) | 93.9 | i | i | nt | 29.1
SMILES | Shiga toxin inh | AmpC detergent | AmpC inh no detg | NS1 function inh | CHX counter
OCC(O)[C@@H](O[C@H]1O[C@H](CO)[C@@H](O)[C@H](O)[C@H]1O)[C@H](O)[C@@H](O)CO (stereo not given in full) | nt | ? | i | nt | nt
CCC(C)NC(=O)Cn1cnc2sc(C)c(S(=O)(=O)N3CCN(c4ccccc4OC)CC3)c2c1=O (stereo not given) | i | i | i | i | i
COc1cccc(/C=N/Nc2ncnc(Cl)c2N)c1O | 40 | ? | i | i | 55
O=C(O/N=C1\CCS(=O)(=O)c2sccc21)c1c(F)cccc1F | i | i | i | i | 14
CCOC(=O)/C(C#N)=C\c1ccc(CC)s1 | 102 | i | i | i | 80
Cc1cc(C)c2oc(C(=O)Nc3ccc(S(=O)(=O)Nc4ncccn4)cc3)cc(=O)c2c1 | nt | i | nt | nt | nt
CN1CCc2c(sc(NC(=O)c3ccco3)c2C(N)=O)C1 | i | i | i | i | 17
O=C(Cn1c(=O)oc2cc(S(=O)(=O)N3CCCCC3)ccc21)Nc1cccc(Cl)c1 | nt | i | nt | nt | nt
C=CCc1c(NCCO)nc(C)[nH]c1=O | i | i | i | i | 19.7
COc1ccc(OCc2cccc(C(=O)Nc3ccc(CN4CCCCC4)cc3)c2)cc1 | + | ? | i | i | 127
COC(=O)N/N=C\c1c(C)nn(-c2ccccc2)c1Cl | 58 | i | i | i | 23
Cc1cccc(C(=O)Nc2cccc(C(=O)N/N=C/c3ccc4c(c3)OCO4)c2)c1 | 79 | i | i | i | 40
CCCCc1c(C)nn(-c2nnc3c4ccccc4n(C)c3n2)c1C | 48.5 | i | i | i | 21.1
O=C(c1ccco1)N1CCN(c2ccc(F)cc2)CC1 | 100 | i | i | i | i
O=C(Nc1nnc(C2CCCCC2)s1)c1ccc(Br)s1 | i | i | i | i | i
Clc1ccc(-c2nnc(NCc3ccccc3)c3ccccc23)cc1 | i | i | i | i | i
CN(C(=S)NC(=O)C1CC1)c1ccc(O)cc1 | nt | i | i | nt | nt
CC(C)OC(=O)c1ccc(NC(=S)NC(=O)c2cncc(Br)c2)cc1 | i | i | i | i | i
CCc1ccccc1NC(=S)N(CCN1CCCCC1)Cc1ccco1 | i | ? | i | nt | i
COc1ccc(S(=O)(=O)N2CCC(C(=O)NC(C)c3ccccc3)CC2)cc1 (stereo not given) | nt | i | nt | nt | nt
CN(C(=S)NC(=O)c1ccc(Br)o1)c1ccccc1 | 30 | i | i | i | i
O=C(C1CC1)N1CCc2cc(Br)cc(S(=O)(=O)NCc3ccco3)c21 | 53 | i | i | i | 28
COc1ccc(Cl)cc1NC(=O)Cn1c(=O)n(-c2ccc(C)cc2)c(=O)c2ccc(C(=O)NCc3ccccc3Cl)cc21 | nt | i | nt | nt | nt
O=C(COC(=O)c1cccc2c1C(=O)c1ccccc1C2=O)NC1CCCCC1 | i | i | i | i | i
O=C(Nc1ccccc1Cl)Oc1ccc(-c2ccccc2)cc1 | i | i | i | i | 18.1
SMILES | Shiga toxin inh | AmpC detergent | AmpC inh no detg | NS1 function inh | CHX counter
COc1cc(S(=O)(=O)Nc2ccc3cn[nH]c3c2)ccc1Cl | i | i | i | nt | i
O=[N+]([O-])c1cccc(-c2ncc3ccccn23)c1 | 68 | i | i | nt | 31
O=C(N/N=C/c1ccccc1OCc1ccccc1)c1cccnc1 | i | ? | i | i | 13
O=C(/C=C/Nc1ccc(Oc2ccccc2)cc1)c1ccco1 | 70 | i | i | i | 56
CN1CCN(CCCNC(=O)c2cnn(-c3ccccc3)c2-n2cccc2)CC1 | nt | i | nt | nt | nt
CCN(CC)c1ccc2c(O)cc(=O)oc2c1 | i | ? | 25.1µM | nt | i
CCOC(=O)c1cc2c(=O)c3ccccc3oc2nc1C | 103 | i | i | i | 40
Cc1ccc(C2CC(=O)C=C(O)C2)cc1 (stereo not given) | i | i | 14µM | ? | i
COc1ccc(NC(=O)CN2C(=O)CSc3ccc(S(=O)(=O)N(C)C)cc32)cc1OC | nt | i | nt | nt | nt
Cc1cccc(N2CCN(S(=O)(=O)c3nnc(NC(=O)c4ccc(Cl)cc4)s3)CC2)c1 | nt | i | nt | nt | nt
CC1(C)CC(=NNC(=O)c2n[nH]c3c2CCC3)CC(C)(C)N1 | i | i | i | i | i
COc1ccc(OC)c(C2=Nn3c(nnc3-c3cc(OC)ccc3OC)SC2)c1 | i | nt | nt | nt | i
O=C(NCc1ccccn1)c1cc(-c2ccc(-c3ccccc3)cc2)nc2ccccc12 | 128.3 | i | i | i | 19.9
CCN(CC)CCCNC1=C(Cl)C(=O)c2ccccc2C1=O | i | i | i | i | i
